According to PubChem BioAssay (NCI):
The panel holds about 83,000 compounds, 20% with a hit somewhere; the sample as a whole holds those more often.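 Step 1: grow cells in 96-well plates. Step 2: add test compound at a single concentration. Step 3: incubate 48 h. Step 4: record percent growth.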 Activity calls are given as the source filed them. The calls were made as follows: active = growth percent below 10; inactive = the rest.

Tests used:
Test in all cases: NCI-60 one-dose screen, 48 h (100 = growth as untreated, 0 = no growth, -100 = all killed)
Conditions in all cases: 10 µM unless noted
[1] = tested on: DU-145 prostate
[2] = tested on: K-562 leukemia
[3] = tested on: MALME-3M melanoma
[4] = tested on: MDA-MB-231 breast
[5] = tested on: RXF 393 renal
[6] = tested on: SF-268 CNS
[7] = tested on: SF-295 CNS
[8] = tested on: SF-539 CNS
[9] = tested on: UACC-257 melanoma
[10] = tested on: M14 melanoma
[11] = tested on: HCT-15 colon
[12] = tested on: HT29 colon
[13] = tested on: SNB-75 CNS
[14] = tested on: SNB-19 CNS
[15] = tested on: PC-3 prostate
[16] = tested on: SK-MEL-5 melanoma
[17] = tested on: UACC-62 melanoma
[18] = tested on: LOX IMVI melanoma
[19] = tested on: SK-MEL-28 melanoma
[20] = tested on: U251 CNS

Measured: growth

CC(C)(C)c1ccc(Cn2cc(CSc3nc4ccccc4s3)nn2)cc1
inactive: [1] 115% | [2] 95.6% | [3] 94% | [4] 86.2% | [5] 103% | [6] 95.3% | [7] 91% | [8] 101% | [9] 97.3% | [10] 97% | [11] 99.7% | [12] 99.6% | [13] 94% | [14] 89.8% | [15] 96.1% | [16] 106% | [17] 88.4% | [18] 103% | [19] 96.4%

O=c1sn(-c2cccc3ccccc23)c(=O)n1Cc1ccccc1
inactive: [1] 108% | [3] 96.5% | [4] 101% | [5] 99.3% | [6] 105% | [7] 105% | [8] 114% | [9] 89.2% | [10] 89.8% | [11] 104% | [12] 100% | [13] 105% | [14] 101% | [15] 89.9% | [16] 104% | [17] 92.6% | [18] 99.9%
active: [2] 9.59%

COc1cc2c(cc1O)c(=O)n(CCN(C)C)c1c3cc4c(cc3ncc21)OCO4
active: [1] -10.9% | [2] 2.47% | [3] -57.6% | [4] -5.67% | [5] -51% | [6] 3.41% | [7] -5.78% | [8] -35.5% | [9] -47.6% | [10] -23.3% | [11] 2.84% | [12] 8.08% | [13] -37.2% | [14] -0.441% | [15] -9.82% | [16] -50.9% | [17] -54.2% | [18] -56.3% | [19] -7.55%

NC1(C(=O)N[C@@H](CCO)c2ccc(Cl)cc2)CCN(c2ncnc3[nH]ccc23)CC1
active: [3] 9.74% | [5] -42.3% | [7] -3.48% | [8] -54.4% | [13] -46.8% | [17] -15.6%
inactive: [1] 57.2% | [2] 76.9% | [4] 73.5% | [6] 60.9% | [9] 31.7% | [10] 46.3% | [11] 58.1% | [12] 23.5% | [14] 43.5% | [20] 34.6% | [15] 49.8% | [16] 70.5% | [18] 40.3% | [19] 24.7%

CN1[C@@H]2CC[C@H]1/C(=C\c1ccccc1)C1=C2[C@@H](c2ccccc2)C(C#N)=C(N)O1
inactive: [1] 51.5% | [2] 64.4% | [3] 88.8% | [4] 94.9% | [5] 63% | [6] 77% | [7] 83.8% | [8] 97.8% | [9] 54.6% | [10] 75.6% | [11] 81.1% | [12] 67.7% | [13] 80.4% | [14] 83.6% | [15] 72.8% | [16] 74.1% | [17] 73.9% | [18] 97.8%

CN1CC[C@H](c2c(O)cc(O)c3c(=O)cc(-c4ccccc4Cl)oc23)[C@H](O)C1
inactive: [14] 10.1%
active: [1] 9.08% | [2] 6.14% | [3] -45.3% | [4] 1.35% | [5] -65.5% | [6] 4.21% | [7] 8.48% | [8] -28% | [9] -23.8% | [10] -50.1% | [11] 4.15% | [12] -19.8% | [13] -59.7% | [15] -4.62% | [16] -19% | [17] -49.6% | [18] 4.81% | [19] -29.4%

N#CCNC(=O)c1ccc(-c2ccnc(Nc3ccc(N4CCOCC4)cc3)n2)cc1
inactive: [1] 18.6% | [2] 26.9% | [3] 33.2% | [4] 19.8% | [6] 22.1% | [7] 49.5% | [9] 31.1% | [10] 44% | [11] 20.7% | [12] 24.2% | [14] 50.8% | [15] 30.8% | [16] 25.1% | [17] 34% | [19] 36.7%
active: [5] -62.8% | [8] -9.39% | [13] -4.36% | [18] 4.92%

O=C(c1ccc(F)c(F)c1Nc1ccc(I)cc1F)N1CC(O)([C@@H]2CCCCN2)C1
inactive: [1] 46.3% | [6] 44.6% | [7] 54.9% | [8] 29.2% | [11] 25.6% | [13] 21.7% | [14] 36.4% | [15] 38.6%
active: [2] -26.8% | [3] -21.8% | [4] 0.9% | [5] -32.3% | [9] -10.8% | [10] -30.6% | [12] -18.5% | [16] -92.9% | [17] -5.75% | [18] -84.1% | [19] -1.76%

Cc1cc(-c2cc(O)ccc2Cl)cc2nnc(Nc3ccc(OCCN4CCCC4)cc3)nc12
active: [1] -89.4% | [2] -63.9% | [3] -68.4% | [4] -80.5% | [5] -73.4% | [6] -69.8% | [7] -76.3% | [8] -86.8% | [9] -75.9% | [10] -51.8% | [11] -78.5% | [12] -57.1% | [13] -90.8% | [14] -64.4% | [20] -74.5% | [15] -80.5% | [16] -84.9% | [17] -77.7% | [18] -63.9% | [19] -72.3%

S=C(NCc1ccc2c(c1)OCO2)N1CCN(c2ncnc3c2oc2ccccc23)CC1
active: [9] 9.31% | [16] -46%
inactive: [1] 35.4% | [2] 19.4% | [3] 51.1% | [4] 57.1% | [5] 50.7% | [6] 42.2% | [7] 26.4% | [8] 39.7% | [10] 35.2% | [11] 37.1% | [12] 28.9% | [13] 37.6% | [14] 49.1% | [20] 41.3% | [15] 27.3% | [17] 31% | [18] 44.6% | [19] 52.9%

Cc1nc(Nc2n[nH]c3c2CN(C(=O)N[C@H](CN(C)C)c2ccccc2)C3(C)C)c2sccc2n1
inactive: [11] 20%
active: [1] 6.06% | [2] 4.69% | [3] -71.4% | [4] -29.1% | [5] -77.3% | [6] -18.4% | [7] -3.9% | [8] -54.8% | [9] -54.6% | [10] -54.8% | [12] -29.6% | [13] -80% | [14] 0.125% | [20] -22.7% | [15] -10% | [16] -84.9% | [17] -87% | [18] -41.3% | [19] -33.7%

Cn1cc(-c2[nH]c3cc(NC(=O)[C@H](N)C4CCCCC4)cc4c3c2C=NNC4=O)cn1
active: [2] -59.6% | [3] -56.2% | [4] -67.7% | [5] -85.1% | [6] -23.4% | [8] -84.8% | [10] -17.6% | [12] -11.1% | [13] -70.2% | [14] -24.4% | [15] 7.2% | [16] -36.6% | [18] -73.4% | [19] -70%
inactive: [1] 30.5% | [7] 16.8% | [9] 21.1% | [11] 20.1% | [17] 26.1%

Cc1nc(N)sc1-c1ccnc(Nc2ccc(N3CCOCC3)cc2)n1
inactive: [1] 33.2% | [2] 59.1% | [3] 47.8% | [4] 29.5% | [5] 18.3% | [6] 28.5% | [7] 25.3% | [8] 25.6% | [9] 71.9% | [10] 36.8% | [11] 44.7% | [12] 25.5% | [14] 29.9% | [20] 27.9% | [15] 38.3% | [16] 70.8% | [17] 41.6% | [18] 29.6% | [19] 61.5%
active: [13] -11%

COc1cc(Nc2ncc(F)c(Nc3ccc4c(n3)NC(=O)C(C)(C)O4)n2)cc(OC)c1OC
inactive: [1] 48.8% | [2] 66.5% | [3] 88.7% | [4] 41.7% | [6] 29.8% | [7] 59.9% | [9] 57.1% | [10] 57.5% | [11] 53.3% | [12] 12.3% | [14] 64.6% | [15] 51.9% | [16] 71.8% | [17] 58% | [19] 67.1%
active: [5] -40.3% | [8] -14.8% | [13] -7.82% | [18] 9.51%

CO[C@H]1C[C@@H]2CC[C@@H](C)[C@@](O)(O2)C(=O)C(=O)N2CCCC[C@H]2C(=O)O[C@H]([C@H](C)C[C@@H]2CC[C@@H](OC(=O)C(C)(CO)CO)[C@H](OC)C2)CC(=O)[C@H](C)/C=C(\C)[C@@H](O)[C@@H](OC)C(=O)[C@H](C)C[C@H](C)\C=C/C=C/C=C/1C
inactive: [1] 37.7% | [2] 18.3% | [3] 24% | [4] 24.8% | [6] 30.9% | [7] 13.6% | [9] 30.4% | [10] 32.3% | [11] 27.3% | [14] 30.6% | [20] 19.4% | [15] 18.1% | [16] 12.9% | [17] 31.5% | [18] 22.5% | [19] 34.2%
active: [5] -16.3% | [8] 4.68% | [12] 4.55% | [13] -0.0597%

Cc1nc(NC(=O)N2CCC[C@H]2C(N)=O)sc1-c1ccnc(C(C)(C)C(F)(F)F)c1
active: [12] 4.8%
inactive: [1] 34.1% | [2] 80.9% | [3] 43.8% | [4] 65.3% | [5] 25.6% | [6] 54.2% | [7] 32.8% | [8] 28.1% | [9] 40% | [10] 41.4% | [11] 30.4% | [13] 24.8% | [14] 66.1% | [20] 33.4% | [15] 43.3% | [16] 61.8% | [17] 23.8% | [18] 18.8% | [19] 49.2%
